In PubChem BioAssay:
For some of these results: Entries with a potency or affinity are not part of this list. Activity calls are given as the source filed them. Unless noted, how the calls were made is not given here.

Assays:
[1] = antimalarial activity against Dd2 strain (AID 2302;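 active means growth inhibition above 50% at the single 2 µM test dose, taken to imply half-maximal potency below 2 µM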;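 further: 0% = DMSO untreated growth and 100% = chloroquine plus artemisinin killed control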); settings: P. falciparum Dd2 in RBCs, LDH growth readout, 72 h; at 2 µM; hits give high values
[2] = human hepatoma cell viability loss – ATP luminescence, cytotoxicity control for P. falciparum antimalarial project, primary screen (AID 2303;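 active means inhibition above 50%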;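 further: 0% = DMSO wells and 100% = digitonin-killed cells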); settings: HepG2 viability, 24-48 h, at 10 µM, hits give high values
[3] = target: L-lactate dehydrogenase (Plasmodium falciparum (isolate CDC / Honduras)) (UniProt Q27743); assay: PfLDH activity inhibition – cell lysate, 3D7 strain, counter-screen for P. falciparum growth inhibition project (AID 2304);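 further: 0% = vehicle and 100% = reference inhibitor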; settings: P. falciparum 3D7 crude extract, LDH APAD/NBT absorbance; at 2 µM; hits give high values
[4] = inhibition of 3D7 malaria parasite growth – strain 3D7 (AID 2306);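 further: 0% = DMSO wells and 100% = chloroquine plus artemisinin control wells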; settings: P. falciparum 3D7 erythrocytic growth, LDH absorbance, 72 h; at 2 µM; hits give high values
[5] = target: Calcium-dependent protein kinase 1 (Plasmodium falciparum (isolate 3D7)) (UniProt P62344); assay: PfCDPK1 kinase inhibitors, biochemical, TCAMS library (AID 1159585; cut-off not given, nearly all actives have IC50 up to about 0.98 µM;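 further: inhibitors leave more ATP so luminescence rises with inhibition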); settings: recombinant PfCDPK1, Kinase-Glo ATP depletion luminescence
[6] = target: Plasmodium falciparum protein kinase 6 (PK6, PF3D7_1337100) (UniProt Q8IDW1); assay: PfPK6 kinase inhibitors, biochemical, TCAMS library (AID 1159586); settings: recombinant PfPK6, Kinase-Glo ATP depletion luminescence
[7] = target: Protein kinase 7 (PK7), Plasmodium falciparum 3D7 (PF3D7_0213400) (UniProt Q7YTF7); assay: inhibition of Plasmodium PK7 catalytic activity – biochemical, TCAMS antimalarial set, Kinase-Glo luminescence (AID 1159587); settings: recombinant PfPK7, Kinase-Glo ATP depletion luminescence
[8] = target: Calcium-dependent protein kinase 4 (Plasmodium falciparum (isolate 3D7)) (UniProt Q8IBS5); assay: PfCDPK4 kinase inhibitors, biochemical, TCAMS library (AID 1159588; cut-off not given, nearly all actives have IC50 up to about 0.91 µM); settings: recombinant PfCDPK4, Kinase-Glo ATP depletion luminescence
Sequence of Calcium-dependent protein kinase 4 (Plasmodium falciparum (isolate 3D7)) (Q8IBS5 whole entry, looked up): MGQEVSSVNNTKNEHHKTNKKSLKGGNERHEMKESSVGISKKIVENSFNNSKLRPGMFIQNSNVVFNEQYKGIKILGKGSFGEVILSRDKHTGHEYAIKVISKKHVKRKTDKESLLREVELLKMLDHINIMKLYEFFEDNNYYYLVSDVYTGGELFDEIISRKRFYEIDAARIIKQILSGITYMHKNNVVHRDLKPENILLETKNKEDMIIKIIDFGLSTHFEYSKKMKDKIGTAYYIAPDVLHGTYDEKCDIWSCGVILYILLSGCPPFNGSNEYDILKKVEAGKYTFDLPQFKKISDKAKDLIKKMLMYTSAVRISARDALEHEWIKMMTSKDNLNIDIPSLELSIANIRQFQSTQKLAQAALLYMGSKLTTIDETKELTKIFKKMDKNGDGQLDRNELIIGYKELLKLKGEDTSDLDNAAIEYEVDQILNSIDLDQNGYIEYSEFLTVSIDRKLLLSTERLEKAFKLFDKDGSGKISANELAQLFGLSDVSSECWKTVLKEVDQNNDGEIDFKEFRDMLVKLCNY

Sequence of Protein kinase 7 (PK7), Plasmodium falciparum 3D7 (PF3D7_0213400) (Q7YTF7 1-343): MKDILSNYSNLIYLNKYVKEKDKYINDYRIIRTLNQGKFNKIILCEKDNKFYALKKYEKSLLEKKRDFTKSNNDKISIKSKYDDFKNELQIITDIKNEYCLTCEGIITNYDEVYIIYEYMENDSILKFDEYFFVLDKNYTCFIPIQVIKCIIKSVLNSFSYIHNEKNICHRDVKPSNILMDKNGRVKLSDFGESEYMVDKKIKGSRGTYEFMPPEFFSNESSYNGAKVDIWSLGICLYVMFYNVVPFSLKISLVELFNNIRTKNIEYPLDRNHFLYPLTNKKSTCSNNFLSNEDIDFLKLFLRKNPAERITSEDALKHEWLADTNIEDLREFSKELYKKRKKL
Sequence of Calcium-dependent protein kinase 1 (Plasmodium falciparum (isolate 3D7)) (P62344 whole entry, looked up): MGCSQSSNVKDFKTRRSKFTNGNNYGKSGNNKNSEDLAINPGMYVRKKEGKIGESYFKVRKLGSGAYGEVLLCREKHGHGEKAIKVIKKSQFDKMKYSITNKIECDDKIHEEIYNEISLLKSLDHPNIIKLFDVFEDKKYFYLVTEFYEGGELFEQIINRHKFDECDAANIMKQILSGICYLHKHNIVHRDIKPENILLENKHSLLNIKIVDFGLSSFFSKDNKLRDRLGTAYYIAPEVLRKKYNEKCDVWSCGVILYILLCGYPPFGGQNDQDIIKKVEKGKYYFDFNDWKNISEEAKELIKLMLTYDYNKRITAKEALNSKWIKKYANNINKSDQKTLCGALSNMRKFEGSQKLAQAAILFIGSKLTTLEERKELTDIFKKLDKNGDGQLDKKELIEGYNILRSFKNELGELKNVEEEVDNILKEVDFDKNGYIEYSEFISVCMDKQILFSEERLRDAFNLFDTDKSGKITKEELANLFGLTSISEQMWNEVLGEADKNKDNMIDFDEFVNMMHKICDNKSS
Sequence of Plasmodium falciparum protein kinase 6 (PK6, PF3D7_1337100) (Q8IDW1 1-305): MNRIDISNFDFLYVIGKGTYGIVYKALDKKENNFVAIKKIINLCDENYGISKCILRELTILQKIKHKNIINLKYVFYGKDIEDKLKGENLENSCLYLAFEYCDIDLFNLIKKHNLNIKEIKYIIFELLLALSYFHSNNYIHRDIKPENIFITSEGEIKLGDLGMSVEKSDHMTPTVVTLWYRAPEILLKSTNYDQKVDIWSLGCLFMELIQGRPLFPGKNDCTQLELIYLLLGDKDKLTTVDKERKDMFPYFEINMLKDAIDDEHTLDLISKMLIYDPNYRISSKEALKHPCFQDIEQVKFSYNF
Sequence of L-lactate dehydrogenase (Plasmodium falciparum (isolate CDC / Honduras)) (Q27743 whole entry, looked up): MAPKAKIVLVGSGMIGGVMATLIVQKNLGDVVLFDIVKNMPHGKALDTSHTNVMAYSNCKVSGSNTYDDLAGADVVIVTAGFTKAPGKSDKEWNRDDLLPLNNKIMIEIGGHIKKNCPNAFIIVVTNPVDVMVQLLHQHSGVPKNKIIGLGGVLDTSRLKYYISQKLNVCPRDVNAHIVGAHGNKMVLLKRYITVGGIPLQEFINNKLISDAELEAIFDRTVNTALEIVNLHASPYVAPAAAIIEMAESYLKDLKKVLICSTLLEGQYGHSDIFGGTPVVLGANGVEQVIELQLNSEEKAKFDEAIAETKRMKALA

C=C[C@]1(C)C[C@@H](OC(=O)c2cncn(COC)c2=O)[C@]2(C)[C@H](C)CC[C@]3(CCC(=O)[C@H]32)[C@@H](C)[C@@H]1O
active: growth inhibition [4] 96%
inactive: growth inhibition [1] 7% | inhibition [2] -1% | inhibition [3] -1% | outcome [5] | outcome [6] | outcome [7] | outcome [8]

CN(C)c1ccc(C=Cc2nc(=O)c3ccccc3o2)cc1
inactive: inhibition [2] 6% | inhibition [3] 0% | outcome [5] | outcome [6] | outcome [7] | outcome [8]
active: growth inhibition [1] 97% | growth inhibition [4] 96%

O=C([C@H]1C[C@@H]1c1ccccc1)N(Cc1ccc(-c2ccc(CNCCc3ccccc3)cc2)cc1)C1CCNCC1
inactive: growth inhibition [1] 39% | inhibition [2] 36% | inhibition [3] -5% | outcome [5] | outcome [6] | outcome [7] | outcome [8]
active: growth inhibition [4] 96%

CO/C(=C\C=C\c1cc2cc(Cl)c(Cl)cc2[nH]1)C(=O)NCCCN1CCN(Cc2ccccc2)CC1
inactive: inhibition [2] 45% | inhibition [3] -2% | outcome [5] | outcome [6] | outcome [7] | outcome [8]
active: growth inhibition [1] 65% | growth inhibition [4] 94%

O=[N+]([O-])c1cccc(CNCC2CCN(CCc3ccccc3)CC2)c1
active: growth inhibition [4] 98%
inactive: growth inhibition [1] 11% | inhibition [2] 15% | inhibition [3] -6% | outcome [5] | outcome [6] | outcome [7] | outcome [8]

CCCCCc1cnc2nc(N)nc(N)c2c1
inactive: growth inhibition [1] 6% | inhibition [3] -1% | outcome [5] | outcome [6] | outcome [7] | outcome [8]
active: inhibition [2] 72% | growth inhibition [4] 82%

CCC1CN(S(=O)(=O)c2ccc3c(c2)NC(=O)CC(=O)N3)c2cc(Cl)ccc2O1 (stereo not given)
inactive: inhibition [2] -9% | inhibition [3] -5% | outcome [5] | outcome [6] | outcome [7] | outcome [8]
active: growth inhibition [1] 65% | growth inhibition [4] 99%

Cc1ccc2nc(N(CCCn3ccnc3)C(=O)C=Cc3cccs3)sc2c1
active: growth inhibition [1] 57% | growth inhibition [4] 100%
inactive: inhibition [2] 22% | inhibition [3] 0% | outcome [5] | outcome [6] | outcome [7] | outcome [8]

COc1ccc(CNC2CCN(C)CC2)cc1-c1ccc(S(=O)(=O)NCc2cccnc2)s1
active: growth inhibition [4] 100%
inactive: growth inhibition [1] 3% | inhibition [2] 10% | inhibition [3] -4% | outcome [5] | outcome [6] | outcome [7] | outcome [8]

COc1ccccc1C1CCN(C2CCC(NC(=O)/C=C/c3ccc(OC(F)(F)F)cc3)CC2)CC1 (stereo not given)
active: inhibition [2] 65% | growth inhibition [4] 82%
inactive: growth inhibition [1] 11% | inhibition [3] -3% | outcome [5] | outcome [6] | outcome [7] | outcome [8]

COc1ccccc1Nc1nc(C)cc(NCc2ccc(-n3ccnc3)cc2)n1
inactive: growth inhibition [1] 10% | inhibition [2] 5% | inhibition [3] -2% | outcome [5] | outcome [6] | outcome [7] | outcome [8]
active: growth inhibition [4] 90%

O=C(NC1CCN(c2ncc(C(F)(F)F)cc2Cl)CC1)c1cccs1
inactive: inhibition [2] 15% | inhibition [3] -1% | outcome [5] | outcome [6] | outcome [7] | outcome [8]
active: growth inhibition [1] 65% | growth inhibition [4] 84%

CCCCCC(C)N=C(Nc1ccc(C#N)cc1O)Nc1cccc(Cl)c1Cl (stereo not given)
inactive: inhibition [2] 28% | inhibition [3] -5% | outcome [5] | outcome [6] | outcome [7] | outcome [8]
active: growth inhibition [1] 98% | growth inhibition [4] 100%

Cc1ccc(NC(=O)c2ccc3ncccc3c2)cc1OC1CCN(C(C)C)C1 (stereo not given)
active: growth inhibition [4] 95%
inactive: growth inhibition [1] 37% | inhibition [2] 12% | inhibition [3] 1% | outcome [5] | outcome [6] | outcome [7] | outcome [8]

CO/C(=C\C=C\c1cc2cc(Cl)c(Cl)cc2[nH]1)C(=O)NCCCN(C)CCN(C)c1ccccc1
inactive: inhibition [2] 38% | inhibition [3] 0% | outcome [5] | outcome [6] | outcome [7] | outcome [8]
active: growth inhibition [1] 59% | growth inhibition [4] 96%

COc1cccc(-c2ccc(NC(=O)C3CCCN(Cc4cccc(OC)c4O)C3)cc2)c1 (stereo not given)
active: growth inhibition [1] 78% | growth inhibition [4] 98%
inactive: inhibition [2] 13% | inhibition [3] 1% | outcome [5] | outcome [6] | outcome [7] | outcome [8]

Cc1cc(N[C@@H](Cc2ccccc2)C(=O)Nc2ccccc2)nc(NCCc2ccccn2)n1
active: growth inhibition [1] 50% | growth inhibition [4] 97%
inactive: inhibition [2] -3% | inhibition [3] -1% | outcome [5] | outcome [6] | outcome [7] | outcome [8]

CCCC(CNCc1cccc(SC(F)(F)F)c1)CNc1cc(=O)c2ccccc2[nH]1 (stereo not given)
inactive: inhibition [2] 5% | inhibition [3] 5% | outcome [5] | outcome [6] | outcome [7] | outcome [8]
active: growth inhibition [1] 87% | growth inhibition [4] 101%

CN(Cc1ccc(-c2ccc(C(F)(F)F)cc2)cc1)C(=O)Cn1c(CCc2cccc(F)c2F)cc(=O)c2ccc(OCC3CCCN3C)cc21 (stereo not given)
active: inhibition [2] 100% | growth inhibition [4] 87%
inactive: growth inhibition [1] 37% | inhibition [3] -6% | outcome [5] | outcome [6] | outcome [7] | outcome [8]

Cc1noc(C)c1-c1cccc(CNCc2ccc(-c3ccc(-c4nc5ccc(C(F)(F)F)cc5[nH]4)s3)cc2)c1
active: growth inhibition [1] 99% | inhibition [2] 54% | growth inhibition [4] 102%
inactive: inhibition [3] 3% | outcome [5] | outcome [6] | outcome [7] | outcome [8]
